Measured values published in PubChem BioAssay (NCI).
About 83,000 compounds went through this panel and 20% of them were active in at least one assay; those are over-represented in the sample as a whole.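 Treatment: one concentration, 48 hours, 96-well format. Scoring: percent growth, with anything below 10 considered active.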 Active and inactive are the calls of the source.

Assays:
Experiment in all cases: NCI-60 one-dose screen, 48 h (100 = growth as untreated, 0 = no growth, -100 = all killed)
Settings in all cases: 10 µM
NCI-H23 lung = test system: NCI-H23 lung
NCI-H226 lung = test system: NCI-H226 lung
NCI-H460 lung = test system: NCI-H460 lung
HOP-92 NSCLC = test system: HOP-92 NSCLC
A549/ATCC NSCLC = test system: A549/ATCC NSCLC
786-0 renal = test system: 786-0 renal
COLO 205 colon = test system: COLO 205 colon
DU-145 prostate = test system: DU-145 prostate
MALME-3M melanoma = test system: MALME-3M melanoma
MDA-MB-231 breast = test system: MDA-MB-231 breast
RXF 393 renal = test system: RXF 393 renal
SF-268 CNS = test system: SF-268 CNS
SF-295 CNS = test system: SF-295 CNS
SF-539 CNS = test system: SF-539 CNS
UACC-257 melanoma = test system: UACC-257 melanoma
M14 melanoma = test system: M14 melanoma
NCI-H522 lung = test system: NCI-H522 lung
K-562 leukemia = test system: K-562 leukemia

Measured: growth

C[C@]12CCC3c4ccc(O)cc4C[C@@H](CCCCCCCCCS(=O)CCCC(F)(F)C(F)(F)F)C3C1CC[C@@H]2O (some centres not stated)
inactive: NCI-H23 lung 84.8% | NCI-H226 lung 94.2% | NCI-H460 lung 67.7% | HOP-92 NSCLC 78% | A549/ATCC NSCLC 67.9% | 786-0 renal 96.1% | COLO 205 colon 93.7% | DU-145 prostate 103% | MALME-3M melanoma 103% | MDA-MB-231 breast 79.5% | RXF 393 renal 87.5% | SF-268 CNS 97.1% | SF-295 CNS 42.8% | SF-539 CNS 86.4% | UACC-257 melanoma 91.5% | M14 melanoma 100%

CCC1NC(=O)c2cc(S(N)(=O)=O)c(Cl)cc2N1 (configuration not stated)
inactive: NCI-H23 lung 108% | NCI-H226 lung 102% | NCI-H460 lung 114% | HOP-92 NSCLC 91.2% | A549/ATCC NSCLC 104% | 786-0 renal 116% | COLO 205 colon 109% | DU-145 prostate 124% | MALME-3M melanoma 118% | MDA-MB-231 breast 109% | RXF 393 renal 115% | SF-268 CNS 115% | SF-295 CNS 93% | SF-539 CNS 115% | UACC-257 melanoma 104% | M14 melanoma 110%

CCCCCOC(=O)Nc1nc(=O)n(C2O[C@H](C)[C@@H](O)[C@H]2O)cc1F (some centres not stated)
inactive: NCI-H23 lung 95.3% | NCI-H226 lung 97.7% | NCI-H460 lung 102% | HOP-92 NSCLC 92.4% | A549/ATCC NSCLC 98% | 786-0 renal 106% | COLO 205 colon 106% | DU-145 prostate 115% | MALME-3M melanoma 103% | MDA-MB-231 breast 90.9% | RXF 393 renal 98.1% | SF-268 CNS 95.4% | SF-295 CNS 98.1% | SF-539 CNS 101% | UACC-257 melanoma 96.2% | M14 melanoma 108%

O=S(=O)(NCCCNc1nccc(-c2cn(-c3ccccc3)nc2-c2ccc(Cl)c(O)c2)n1)c1ccccc1
inactive: NCI-H23 lung 78.5% | NCI-H226 lung 76.3% | NCI-H460 lung 46.3% | NCI-H522 lung 65.6% | A549/ATCC NSCLC 37.3% | 786-0 renal 68% | COLO 205 colon 69.4% | DU-145 prostate 81.4% | K-562 leukemia 65% | MALME-3M melanoma 125% | MDA-MB-231 breast 71.6% | RXF 393 renal 74.2% | SF-268 CNS 68.5% | SF-295 CNS 63.2% | SF-539 CNS 88.9%

CC1/C=C/C=C/C=C/C=C/C=C/C=C/C=C/C(O[C@@H]2O[C@H](C)[C@H](O)[C@@H](O)[C@@H]2N)CC(O)C(C(=O)O)C(O)CC(=O)CC(O)CC(O)CC(O)CC(=O)CCCC(=O)CC(=O)OC1C(C)CC(C)C(O)CC(=O)c1ccc(N)cc1 (some centres not stated)
active: NCI-H23 lung -96.5% | NCI-H226 lung -93% | NCI-H460 lung -81.8% | HOP-92 NSCLC -88.2% | A549/ATCC NSCLC -100% | 786-0 renal -94% | COLO 205 colon -83.2% | DU-145 prostate -98.7% | MALME-3M melanoma -92.5% | MDA-MB-231 breast -94.8% | RXF 393 renal -90.9% | SF-268 CNS -95.8% | SF-295 CNS -95.3% | SF-539 CNS -71.4% | UACC-257 melanoma -99.7% | M14 melanoma -88.7%

C[C@@H](O)[C@H]1C(=O)N2C(C(=O)O)=C(SCCN=CN)C[C@H]12
active: NCI-H23 lung -1.59% | NCI-H226 lung -34.7% | NCI-H460 lung 1.59% | HOP-92 NSCLC -8.43% | A549/ATCC NSCLC -14.9% | 786-0 renal 8.8% | COLO 205 colon -25.8% | DU-145 prostate -7.37% | MALME-3M melanoma -60.1% | MDA-MB-231 breast 9.83% | RXF 393 renal 1.5% | SF-268 CNS -4.56% | SF-295 CNS -5.26% | SF-539 CNS 3.65% | UACC-257 melanoma -31% | M14 melanoma -44.7%

COc1ccc(-c2nn(-c3cccc(Cl)c3)cc2-c2c(C#N)c(=O)n3[nH]c(-c4ccc(C)cc4)nc3c2C#N)cc1
active: 786-0 renal 3.78% | K-562 leukemia 4.62% | MDA-MB-231 breast -2.7%
inactive: NCI-H23 lung 75.3% | NCI-H226 lung 57.5% | NCI-H460 lung 39.3% | NCI-H522 lung 20.5% | A549/ATCC NSCLC 50.5% | COLO 205 colon 15.9% | DU-145 prostate 28.4% | MALME-3M melanoma 21.4% | RXF 393 renal 28.2% | SF-268 CNS 35.8% | SF-295 CNS 23.6% | SF-539 CNS 34.8% | UACC-257 melanoma 96.9%

COC(=O)C1OC1c1cc([N+](=O)[O-])ccc1OC (configuration not stated)
inactive: NCI-H23 lung 93% | NCI-H226 lung 100% | NCI-H460 lung 109% | NCI-H522 lung 110% | A549/ATCC NSCLC 103% | 786-0 renal 104% | COLO 205 colon 111% | DU-145 prostate 109% | K-562 leukemia 95.5% | MALME-3M melanoma 102% | MDA-MB-231 breast 123% | RXF 393 renal 99.8% | SF-268 CNS 102% | SF-295 CNS 100% | SF-539 CNS 98.4% | UACC-257 melanoma 117% | M14 melanoma 95%

CCCc1nc(C(C)(C)O)c(C(=O)O)n1Cc1ccc(-c2ccccc2-c2nn[nH]n2)cc1
inactive: NCI-H23 lung 103% | NCI-H226 lung 103% | NCI-H460 lung 105% | HOP-92 NSCLC 91.7% | A549/ATCC NSCLC 99% | 786-0 renal 104% | COLO 205 colon 111% | DU-145 prostate 120% | MALME-3M melanoma 102% | MDA-MB-231 breast 109% | RXF 393 renal 117% | SF-268 CNS 101% | SF-295 CNS 95.3% | SF-539 CNS 103% | UACC-257 melanoma 103% | M14 melanoma 109%

O=C(CCCCCCC(=O)Nc1ccccc1)NO
active: NCI-H23 lung 3.33% | HOP-92 NSCLC -10.4% | A549/ATCC NSCLC 7.25% | COLO 205 colon -62.8% | DU-145 prostate 3.46% | MALME-3M melanoma 1.69% | RXF 393 renal -39.9% | SF-295 CNS -22.6% | UACC-257 melanoma -26%
inactive: NCI-H226 lung 48.9% | NCI-H460 lung 16.3% | 786-0 renal 23.2% | MDA-MB-231 breast 16.4% | SF-268 CNS 14.9% | SF-539 CNS 16.8% | M14 melanoma 23%

Clc1ccc2c(c1)C(N1CCNCC1)=Nc1ccccc1O2
inactive: NCI-H23 lung 64.4% | NCI-H226 lung 83.3% | NCI-H460 lung 68.1% | A549/ATCC NSCLC 65% | 786-0 renal 56.1% | DU-145 prostate 68.4% | MDA-MB-231 breast 19.4% | RXF 393 renal 27.2% | SF-268 CNS 52.9% | SF-295 CNS 58% | SF-539 CNS 73.4% | M14 melanoma 15.7%
active: HOP-92 NSCLC 7.39% | COLO 205 colon -65.9% | MALME-3M melanoma 2.69% | UACC-257 melanoma -18.3%

COc1ccc2nc3cc(Cl)ccc3c(Nc3cc(CN4CCCC4)c(O)c(CN4CCCC4)c3)c2n1
active: NCI-H23 lung -29.4% | NCI-H226 lung -32.1% | NCI-H460 lung 4.16% | HOP-92 NSCLC -16.4% | A549/ATCC NSCLC 9.53% | 786-0 renal 0.406% | COLO 205 colon -48.5% | MALME-3M melanoma -73.6% | MDA-MB-231 breast -21.6% | RXF 393 renal -68.9% | SF-268 CNS -25.1% | SF-295 CNS -26.8% | SF-539 CNS -21.6% | UACC-257 melanoma -87.3%
inactive: DU-145 prostate 18.2%

CCCCC(CC)CN=C(N)NC(N)=NCCCCCCN=C(N)NC(N)=NCC(CC)CCCC (configuration not stated)
active: NCI-H23 lung -80% | NCI-H226 lung -63.1% | NCI-H460 lung -71.3% | HOP-92 NSCLC -53.9% | A549/ATCC NSCLC -87.1% | 786-0 renal -31.2% | COLO 205 colon -79.8% | DU-145 prostate -98.1% | MALME-3M melanoma -73% | MDA-MB-231 breast -84.6% | RXF 393 renal -43.5% | SF-268 CNS -82.8% | SF-295 CNS -84.8% | SF-539 CNS -76.9% | UACC-257 melanoma -47.1% | M14 melanoma -65.1%

COc1ccc(CCN2CCC(Nc3nc4ccccc4n3Cc3ccc(F)cc3)CC2)cc1
active: NCI-H460 lung 1.57% | HOP-92 NSCLC -20.1% | 786-0 renal -96.5% | COLO 205 colon -65.7% | MALME-3M melanoma -79.5% | MDA-MB-231 breast -31.5% | RXF 393 renal -67.8% | SF-295 CNS -85.7% | SF-539 CNS -81% | UACC-257 melanoma -81.7% | M14 melanoma -99.4%
inactive: NCI-H23 lung 47.1% | NCI-H226 lung 60% | A549/ATCC NSCLC 28.7% | DU-145 prostate 46.4% | SF-268 CNS 27.7%

Clc1nc2ccccc2cc1Cn1nnc(Cc2ccccc2)n1
inactive: NCI-H23 lung 45.6% | NCI-H226 lung 58.2% | NCI-H460 lung 74.3% | NCI-H522 lung 42.1% | A549/ATCC NSCLC 53.9% | 786-0 renal 72.9% | COLO 205 colon 82.7% | DU-145 prostate 75.2% | K-562 leukemia 55.2% | MALME-3M melanoma 65.6% | MDA-MB-231 breast 53.1% | RXF 393 renal 83.9% | SF-268 CNS 65.7% | SF-295 CNS 47.6% | SF-539 CNS 81.2% | M14 melanoma 73.6%

C#C[C@]1(O)CCC2C3CCc4cc(OC5CCCC5)ccc4C3CC[C@@]21C (some centres not stated)
inactive: NCI-H23 lung 76.6% | NCI-H226 lung 91.6% | NCI-H460 lung 49.8% | HOP-92 NSCLC 99.6% | A549/ATCC NSCLC 65.9% | 786-0 renal 73.5% | COLO 205 colon 49.3% | DU-145 prostate 89% | MALME-3M melanoma 121% | MDA-MB-231 breast 50.6% | RXF 393 renal 97.7% | SF-268 CNS 71.3% | SF-295 CNS 77.2% | SF-539 CNS 101% | UACC-257 melanoma 92.6% | M14 melanoma 80.2%

CN1CCN(C2=Nc3ccccc3Oc3ccc(Cl)cc32)CC1
inactive: NCI-H23 lung 105% | NCI-H226 lung 111% | NCI-H460 lung 105% | HOP-92 NSCLC 80.4% | A549/ATCC NSCLC 94.8% | 786-0 renal 87.4% | COLO 205 colon 96.9% | DU-145 prostate 108% | MALME-3M melanoma 91.7% | MDA-MB-231 breast 76% | RXF 393 renal 108% | SF-268 CNS 109% | SF-295 CNS 94.8% | SF-539 CNS 111% | UACC-257 melanoma 96.5% | M14 melanoma 103%

COc1ccc(Cc2cnc(N)nc2N)cc1OC
inactive: NCI-H23 lung 96.8% | NCI-H226 lung 99.1% | NCI-H460 lung 105% | HOP-92 NSCLC 90.1% | A549/ATCC NSCLC 101% | 786-0 renal 109% | COLO 205 colon 108% | DU-145 prostate 114% | MALME-3M melanoma 113% | MDA-MB-231 breast 95.3% | RXF 393 renal 105% | SF-268 CNS 106% | SF-295 CNS 96.2% | SF-539 CNS 107% | UACC-257 melanoma 100% | M14 melanoma 108%
